Measured values from PubChem BioAssay AID504326 (The Scripps Research Institute Molecular Screening Center, 2011).
Out of some 340,000 compounds screened, about 990 (0.29%) were called active. Many of the other results were omitted from the sample, so actives are more common in it than they were. A number with no mark means an inactive call. Rule as the data show it: active = activation above about 18%; inactive = the rest.

Target: Mu-type opioid receptor (Homo sapiens) + Delta-type opioid receptor (Homo sapiens) (UniProt P35372+P41143)
Assay: agonists of OPRM1-OPRD1 heterodimerization, primary screen, cell-based, luminescence (AID 504326);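 also: 0% = vehicle-treated cells and 100% = reference agonist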
Details: cells, at 9.3 µM, hits give high values

Mu-type opioid receptor (Homo sapiens) + Delta-type opioid receptor (Homo sapiens), sequence (P35372 whole entry, looked up): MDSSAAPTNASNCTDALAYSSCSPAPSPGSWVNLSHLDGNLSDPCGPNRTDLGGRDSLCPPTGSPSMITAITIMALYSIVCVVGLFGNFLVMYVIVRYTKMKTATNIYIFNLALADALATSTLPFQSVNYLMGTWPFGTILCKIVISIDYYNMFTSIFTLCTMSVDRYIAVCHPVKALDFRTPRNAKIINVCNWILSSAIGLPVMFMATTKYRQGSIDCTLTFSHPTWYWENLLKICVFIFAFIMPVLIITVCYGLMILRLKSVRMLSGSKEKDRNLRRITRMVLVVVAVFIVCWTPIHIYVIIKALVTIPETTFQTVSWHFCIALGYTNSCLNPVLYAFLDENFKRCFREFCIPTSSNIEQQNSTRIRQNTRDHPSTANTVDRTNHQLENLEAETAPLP
Mu-type opioid receptor (Homo sapiens) + Delta-type opioid receptor (Homo sapiens), sequence (P41143 whole entry, looked up): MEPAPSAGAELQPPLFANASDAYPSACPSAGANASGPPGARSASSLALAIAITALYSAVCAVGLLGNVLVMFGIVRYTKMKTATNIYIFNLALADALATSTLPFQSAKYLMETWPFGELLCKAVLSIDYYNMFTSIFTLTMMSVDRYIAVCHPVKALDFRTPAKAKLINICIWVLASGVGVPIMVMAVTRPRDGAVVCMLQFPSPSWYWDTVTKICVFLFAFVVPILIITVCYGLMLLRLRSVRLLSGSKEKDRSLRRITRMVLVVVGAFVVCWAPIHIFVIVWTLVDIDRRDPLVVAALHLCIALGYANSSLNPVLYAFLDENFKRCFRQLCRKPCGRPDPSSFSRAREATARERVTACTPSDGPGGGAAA

Question: With CN(C)C(CNC(=O)c1cc2ccccc2o1)c1ccccc1 (stereo not given) as the compound, how does the activation read?
Answer: The activation was 197% (active).

Question: With C[C@H]1CC[C@]2(O[C@@H](CCO)C[C@@H](O)[C@@H]2O)O1 as the compound, how does the activation read?
Answer: Its activation is 3.63%.

Question: With Cc1ccc(CN2C(=O)N/C(=C/c3cc(C)n(-c4ccccn4)c3C)C2=O)cc1 as the compound, how does the activation read?
Answer: Its activation is -1.23%.

Question: With CCc1nc2ccccc2c(C(=O)OC2CCCCC2=O)c1C (stereo not given) as the compound, how does the activation read?
Answer: Its activation is -2.96%.

Question: For CC(NC(=O)c1ccccc1)C(=O)Nc1ccccc1 (stereo not given), which activation is on record?
Answer: The activation was -3.96%.

Question: For O=C(Nc1ccncc1)c1cc(-c2ccccn2)nc2ccc(Br)cc12, which activation is on record?
Answer: Its activation is -0.71%.

Question: How did the activation turn out when COCCCNc1nc2c(-c3cccc(C(F)(F)F)c3)nnn2c2ccccc12 was run?
Answer: The activation was -0.55%.

Question: How did the activation turn out when Nc1ccc(C(=O)Nc2ccccc2N)cc1 was run?
Answer: Its activation is 2.04%.

Question: O=C(c1cccc([N+](=O)[O-])c1)N1CCN(Cc2ccccc2)CC1 was tested. Which activation did it give?
Answer: The activation was -2.62%.

Question: For O=C(CSc1nc2ccccc2[nH]1)N/N=C/C=C\c1ccccc1[N+](=O)[O-], which activation is on record?
Answer: Its activation is -1.78%.

Question: With Cn1cccc1/C=N/NC(=O)c1ccc(OC(F)(F)C(F)F)cc1 as the compound, how does the activation read?
Answer: The activation was -1.62%.

Question: For C#CC(CCN1CCCCC1)(OC)c1ccccc1 (stereo not given), which activation is on record?
Answer: Its activation is -1.1%.

Question: With COc1cc(C(=O)OC(C)C(=O)NCC2CCCCC2)cc(NC(=O)c2ccco2)c1OC (stereo not given) as the compound, how does the activation read?
Answer: Its activation is 26.7% (active).

Question: With COC(=O)Cn1nc(-c2ccccc2)c2cc(Cl)ccc21 as the compound, how does the activation read?
Answer: The activation was -1.42%.

Question: For Cc1ccc2nc(-c3ccncc3)cc(C(=O)Nc3ccc(OC(F)F)cc3)c2c1, which activation is on record?
Answer: Its activation is 8.59%.

Question: With CN(C)CCCN(C(=O)c1ccc(S(=O)(=O)N2CCCCCC2)cc1)c1nc2ccc(Br)cc2s1 as the compound, how does the activation read?
Answer: Its activation is 1.54%.

Question: With COc1ccc(C(=O)Nc2cc(C)ccc2NC(=O)COc2ccccc2)cc1 as the compound, how does the activation read?
Answer: Its activation is 0.51%.

Question: For CN(CC(=O)Nc1ccc(Cl)cc1)C(=O)c1ccc(COc2ccccc2)cc1, which activation is on record?
Answer: Its activation is 22.2% (active).

Question: For CN(C)c1ccc(/C=C2\NC(=S)N(Cc3ccccc3)C2=O)cc1, which activation is on record?
Answer: Its activation is 0.84%.

Question: Which activation does the source give for COc1ccc(CSc2nnnn2-c2ccc(C(=O)O)cc2)cc1 here?
Answer: Its activation is -1.43%.

Question: CN(C)C(CNC(=O)Cc1ccc([N+](=O)[O-])cc1)c1ccccc1 (stereo not given) was tested. Which activation did it give?
Answer: Its activation is 67.1% (active).

Question: With CSc1n[nH]c(=S)n1N as the compound, how does the activation read?
Answer: Its activation is -1.24%.

Question: For CC(NC(=O)Nc1ccccc1)C(c1cccs1)N1CCN(c2ccccc2)CC1 (stereo not given), which activation is on record?
Answer: Its activation is -1.69%.

Question: Cc1ccc(C)c(S(=O)(=O)Nc2cccc(-n3cnnn3)c2)c1 was tested. Which activation did it give?
Answer: Its activation is -2.5%.

Question: Which activation does the source give for Cc1ccc(-n2c(SCC(=O)NCCC3=CCCCC3)nc3n[nH]c(C)c3c2=N)cc1Cl here?
Answer: Its activation is 27.3% (active).

Question: How did the activation turn out when Cc1cccc(N2CCN(C(=O)c3ccccc3NC(=O)C3CCCCC3C(=O)O)CC2)c1 (stereo not given) was run?
Answer: The activation was -1.68%.

Question: Cc1ccn(C(CC(=O)c2ccc(Br)cc2)C(=O)O)n1 (stereo not given) was tested. Which activation did it give?
Answer: The activation was -1.91%.

Question: With O=C(NCc1ccccn1)Nc1ccc(Cl)cc1 as the compound, how does the activation read?
Answer: The activation was -2.12%.

Question: For COc1ccc2sc(N(CCCN(C)C)C(=O)c3ccc(S(=O)(=O)N(C)C4CCCCC4)cc3)nc2c1, which activation is on record?
Answer: Its activation is -0.93%.

Question: For O=C(Nc1ncccc1O)c1ccc(S(=O)(=O)N2CCCCCC2)cc1, which activation is on record?
Answer: The activation was -4.61%.

Question: O=C(N1CCOCC1)N(Cc1ccccc1)c1ccccn1 was tested. Which activation did it give?
Answer: Its activation is -1.92%.

Question: How did the activation turn out when O=C(NCCc1ccccc1)c1c[nH]c2ccc(F)cc2c1=O was run?
Answer: Its activation is -1.1%.

Question: For Cc1ccc2cccc(O)c2[n+]1[O-], which activation is on record?
Answer: The activation was 4.35%.

Question: For CC(C)(C)OC(=O)CNC(=O)c1[nH]cnc1C(=O)N[C@@H](Cc1ccccc1)C(=O)OCc1ccccc1, which activation is on record?
Answer: Its activation is 14.2%.

Question: How did the activation turn out when CNC(=O)c1[nH]cnc1C(=O)N[C@@H](CC(C)C)C(=O)OC(C)(C)C was run?
Answer: Its activation is 0.92%.

Question: Which activation does the source give for CCN(CC(=O)Nc1ccc(S(=O)(=O)N2CCCC2)cc1)CC(=O)Nc1cccc(OC)c1 here?
Answer: The activation was -3.32%.

Question: How did the activation turn out when CCc1ccc(NC(=O)CS(=O)CC(=O)N2CCN(c3ccccc3F)CC2)cc1 (stereo not given) was run?
Answer: The activation was -0.39%.

Question: For Cc1ccc(S(=O)(=O)N(CC(=O)Nc2cccnc2)c2ccc(Br)cc2)cc1, which activation is on record?
Answer: The activation was 24.9% (active).

Question: With O=C(N[C@@H](Cc1ccccc1)C(=O)OCc1ccccc1)c1nc[nH]c1C(=O)NC1CCNCC1 as the compound, how does the activation read?
Answer: The activation was -2.25%.

Question: Which activation does the source give for O=C(NCc1cn2ccsc2n1)Nc1ccc(Cl)cc1 here?
Answer: The activation was 30.4% (active).

Question: Which activation does the source give for CCS(=O)(=O)c1ccc(O)c(NC(=O)COc2ccc(Cl)cc2)c1 here?
Answer: Its activation is -5.16%.

Question: How did the activation turn out when CC(C)CC(=O)N=C1SC2CS(=O)(=O)CC2N1CCc1ccccc1 (stereo not given) was run?
Answer: Its activation is -2.17%.

Question: With CCCC(=O)NC(C)C(c1cccs1)N1CCN(c2ccccc2)CC1 (stereo not given) as the compound, how does the activation read?
Answer: The activation was 25.9% (active).

Question: For O=C(C1CC1)N1N=C2CCCCC2C1(O)C(F)(F)F (stereo not given), which activation is on record?
Answer: Its activation is -1.35%.

Question: Cc1ccc(NC(=O)COc2ccc(/C=C3/NC(=O)NC3=O)cc2)cc1 was tested. Which activation did it give?
Answer: The activation was 2.37%.

Question: For COc1cc(/C=N/NC(=O)Cc2ccccc2)cc(OC)c1OC, which activation is on record?
Answer: The activation was -1.52%.

Question: With COC(=O)c1ccc(C23CC4(C2)[C@H](CN(Cc2cccnc2)[C@@H]4c2ccccc2)C3c2ccc(Cl)nc2)cc1 (stereo not given in full) as the compound, how does the activation read?
Answer: Its activation is 19.2% (active).

Question: Which activation does the source give for COc1ccc(CNC(=O)c2cc(C(=O)C3CC3)c[nH]2)cc1 here?
Answer: The activation was -1.28%.

Question: How did the activation turn out when CCCC1(C(=O)OC)NC(c2ccco2)C2C(=O)N(C)C(=O)C21 (stereo not given) was run?
Answer: Its activation is -1.73%.

Question: NS(=O)(=O)c1ccc(CCNc2nc(C(F)(F)F)nc3ccccc23)cc1 was tested. Which activation did it give?
Answer: The activation was -1.85%.

Question: CCOc1ccc(OCC)c(-c2c(=O)n(OCc3ccc(Cl)cc3)c3ccccc3[n+]2[O-])c1 was tested. Which activation did it give?
Answer: The activation was -0.14%.

Question: Which activation does the source give for O=[N+]([O-])c1ccc(N2CCSCC2)cc1O here?
Answer: Its activation is 0.34%.

Question: CC(c1cccnc1)N(CCN(C)C)C(=O)Nc1ccc(Cl)c(Cl)c1 (stereo not given) was tested. Which activation did it give?
Answer: Its activation is 35.5% (active).

Question: How did the activation turn out when CS(=O)(=O)N(C(=O)NC(=O)NC1CCS(=O)(=O)C1)C1CCCCC1 (stereo not given) was run?
Answer: Its activation is 1.27%.

Question: How did the activation turn out when CCOc1ccc(C(=O)Nc2ccc(S(=O)(=O)NCC3CCCO3)cc2)cc1OCC (stereo not given) was run?
Answer: Its activation is -4.05%.
